Target: CCT7 (UniProt Q99832)
Assay: cross-linking mass spectrometry
Details: TSTO, in cells

CCT7, sequence (Q99832 whole entry): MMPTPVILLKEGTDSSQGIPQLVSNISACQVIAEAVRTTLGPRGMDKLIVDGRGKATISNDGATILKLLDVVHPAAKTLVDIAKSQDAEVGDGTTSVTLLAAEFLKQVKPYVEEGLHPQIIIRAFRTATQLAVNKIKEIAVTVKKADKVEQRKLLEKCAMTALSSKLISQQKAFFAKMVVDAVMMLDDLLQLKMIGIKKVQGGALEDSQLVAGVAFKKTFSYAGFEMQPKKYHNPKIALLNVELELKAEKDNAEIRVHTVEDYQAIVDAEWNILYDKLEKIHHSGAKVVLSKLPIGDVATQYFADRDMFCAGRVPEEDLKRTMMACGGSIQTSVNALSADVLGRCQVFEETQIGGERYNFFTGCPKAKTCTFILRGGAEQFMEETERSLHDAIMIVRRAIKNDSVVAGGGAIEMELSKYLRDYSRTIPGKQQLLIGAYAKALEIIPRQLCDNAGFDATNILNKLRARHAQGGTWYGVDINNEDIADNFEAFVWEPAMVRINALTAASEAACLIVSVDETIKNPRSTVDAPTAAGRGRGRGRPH
CCT5, P48643, sequence (P48643 whole entry): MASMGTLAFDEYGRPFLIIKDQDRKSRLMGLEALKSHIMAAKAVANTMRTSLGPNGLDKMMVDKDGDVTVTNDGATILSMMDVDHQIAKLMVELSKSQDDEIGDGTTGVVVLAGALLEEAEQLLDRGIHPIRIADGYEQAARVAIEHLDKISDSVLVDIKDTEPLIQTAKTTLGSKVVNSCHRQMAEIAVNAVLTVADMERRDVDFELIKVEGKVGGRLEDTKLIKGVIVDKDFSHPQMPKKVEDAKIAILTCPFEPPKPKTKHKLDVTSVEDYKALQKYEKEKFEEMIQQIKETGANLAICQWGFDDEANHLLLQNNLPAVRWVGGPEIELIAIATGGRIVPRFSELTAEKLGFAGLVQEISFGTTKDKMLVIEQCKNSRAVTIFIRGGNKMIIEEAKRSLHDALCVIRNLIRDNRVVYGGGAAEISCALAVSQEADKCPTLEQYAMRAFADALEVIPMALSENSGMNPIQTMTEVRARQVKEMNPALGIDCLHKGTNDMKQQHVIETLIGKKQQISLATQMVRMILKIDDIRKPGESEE
VBP1, P61758, sequence (P61758 whole entry): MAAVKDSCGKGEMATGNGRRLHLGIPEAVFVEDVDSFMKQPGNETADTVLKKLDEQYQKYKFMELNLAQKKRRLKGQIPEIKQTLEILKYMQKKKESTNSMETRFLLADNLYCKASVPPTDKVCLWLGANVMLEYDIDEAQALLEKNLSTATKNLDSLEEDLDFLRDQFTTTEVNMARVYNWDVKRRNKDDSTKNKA
CCT2, P78371, sequence (P78371 whole entry): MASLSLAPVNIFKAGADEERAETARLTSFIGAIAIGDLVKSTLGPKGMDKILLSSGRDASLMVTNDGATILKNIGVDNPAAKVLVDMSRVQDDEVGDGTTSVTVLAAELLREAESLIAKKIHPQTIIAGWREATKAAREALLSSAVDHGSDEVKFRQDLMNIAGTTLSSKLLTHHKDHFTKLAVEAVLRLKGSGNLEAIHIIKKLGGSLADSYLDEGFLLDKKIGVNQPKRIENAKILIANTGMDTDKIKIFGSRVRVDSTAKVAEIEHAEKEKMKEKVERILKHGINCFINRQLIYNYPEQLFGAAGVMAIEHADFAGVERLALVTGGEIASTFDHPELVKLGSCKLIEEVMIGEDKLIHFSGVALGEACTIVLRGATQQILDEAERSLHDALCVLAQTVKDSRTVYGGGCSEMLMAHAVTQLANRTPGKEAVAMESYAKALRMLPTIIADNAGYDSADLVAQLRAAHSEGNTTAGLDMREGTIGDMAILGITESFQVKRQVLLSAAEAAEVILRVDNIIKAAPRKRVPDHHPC
CCT8, P50990, sequence (P50990 whole entry): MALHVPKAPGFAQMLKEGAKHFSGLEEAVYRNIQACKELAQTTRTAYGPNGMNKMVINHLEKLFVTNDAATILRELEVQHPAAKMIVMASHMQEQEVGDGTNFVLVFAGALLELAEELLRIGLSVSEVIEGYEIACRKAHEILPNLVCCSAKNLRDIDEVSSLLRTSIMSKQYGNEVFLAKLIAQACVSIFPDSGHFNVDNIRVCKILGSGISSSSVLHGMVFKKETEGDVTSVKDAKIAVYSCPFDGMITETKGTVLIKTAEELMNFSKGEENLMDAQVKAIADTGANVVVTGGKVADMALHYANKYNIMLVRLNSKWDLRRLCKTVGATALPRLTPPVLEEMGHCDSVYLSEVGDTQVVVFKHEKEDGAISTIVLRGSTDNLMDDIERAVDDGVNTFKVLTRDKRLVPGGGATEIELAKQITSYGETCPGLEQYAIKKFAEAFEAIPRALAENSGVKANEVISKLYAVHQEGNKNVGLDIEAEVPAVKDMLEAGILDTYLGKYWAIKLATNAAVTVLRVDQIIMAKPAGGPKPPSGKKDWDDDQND

Substance | cross-linked residues
VBP1, P61758 | K189 - K292
CCT8, P50990 | K270 - K280
CCT5, P48643 | K232 - K250
CCT2, P78371 | K248 - K250
